Growth data for eight molecules are collected here from PubChem BioAssay (NCI).

Holding throughout (test): NCI-60 one-dose screen, 48 h (100 = growth as untreated, 0 = no growth, -100 = all killed)
Common to all, as to details: 10 µM unless noted

Assay [1] relates to DU-145 prostate.
Assay [2] deals with K-562 leukemia.
Assay [3] concerns MALME-3M melanoma.
Assay [4] concerns MDA-MB-231 breast.
In assay [5] the test system is RXF 393 renal.
Assay [6] concerns SF-268 CNS.
The subject of assay [7] is SF-295 CNS.
Assay [8] deals with SF-539 CNS.
Assay [9] relates to UACC-257 melanoma.
For assay [10], the system named is M14 melanoma.
Assay [11] relates to HCT-15 colon.
Assay [12] has as its system HT29 colon.
For assay [13], the system named is SNB-75 CNS.
In assay [14] the test system is SNB-19 CNS.
Assay [15] deals with U251 CNS.
The test system of assay [16] is PC-3 prostate.
Assay [17] concerns SK-MEL-5 melanoma.
Assay [18] deals with LOX IMVI melanoma.
The subject of assay [19] is SK-MEL-28 melanoma.
For assay [20], the system named is UACC-62 melanoma.

The structures appear in SMILES notation. This is part of a sample that, as a whole, favours compounds with a hit. Of some 83,000 tested, about 20% had one in any assay.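 Assay: single dose, 48 h. Readout: percent growth (0 = no net growth; negative = cell death). Active: <10.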 Unmarked numbers belong to inactive results. Calls of active or inactive are those of the source.

As to `O=C(N/N=C/c1ccc(Cl)cc1)c1[nH]c2ccc(Cl)cc2c1-c1ccccc1`, the growth in assay [1] was -2.5% (active); in [2], 39.3%; in assay [3], 62.3%; in assay [4], 9.64% (active); in assay [5], 34.6%; in assay [6] it was 27.2%. Moreover, the growth was -24.1% (active) in assay [7]; -0.139% (active) in assay [8]; 59.9% in assay [9]; 20.2% in assay [10]; 11.2% in [11]; 19.4% in [12]. Also, the growth in assay [13] was 70.5%; in [14] it was 15.1%; in assay [15], 10.4%; in assay [16] it was 17.2%; in [17] it was -36.6% (active); in assay [18], 19%. The growth in [19] is 93.3%.

On to `COc1cc2c(c(OC)c1OC)CCC(c1cccc(C(=O)Nc3cccc(Cl)c3)c1)O2` (configuration not stated), for which the growth in [1] was 81%; in [2], 38.2%; in assay [3], 75.2%; in assay [4], 25.7%; in [5], 66.9%; in assay [6], 72.1%. The growth in assay [7] is 65%; in assay [8] it was 77.6%; in [9], 74.5%; in assay [10] it was 62.1%; in assay [11], 75.2%; in [12] it was 63.6%. The growth in assay [13] is 63.7%; in [14], 76.5%; in assay [15], 72.4%; in assay [16], 34%; in [17], 63%; in assay [18], 65.2%. Further, the growth in assay [19] is 78.1%.

As for `N#Cc1ccc(O)c(C2=NCC(c3cccc(Oc4ccccc4)c3)O2)c1` (configuration not stated), the growth is 39.4% in assay [1]; 7.33% (active) in [2]; 37.3% in assay [3]; 24.6% in [4]; 61.8% in [5]; 23.1% in [6]. Besides, the growth in assay [7] was 30.9%; in assay [8], 23.6%; in assay [9], 6.96% (active); in assay [10], -4.77% (active); in assay [11], 26.8%; in [12], 13.8%. For the same molecule, the growth is 51.7% in assay [13]; 22.3% in assay [14]; 3.98% (active) in assay [15]; 31.4% in assay [16]; 32.7% in assay [17]; 23% in assay [18]. In [19], the growth was 37.5%.

Consider `O=C(/C=C/c1ccccc1)Nc1ncc(Cc2ccccc2Cl)s1`, for which the growth in assay [1] was 26.9%; in [2], 12.6%; in assay [3], 53.8%; in assay [4], 40.3%; in assay [5], -7.17% (active); in assay [6], 71.6%. Further, the growth in assay [7] is -2.76% (active); in assay [8], -16.3% (active); in assay [9], 77.1%; in assay [10], 8.18% (active); in assay [11], 16%; in assay [12], 6.09% (active). Further, the growth was 15.8% in assay [13]; 30.5% in assay [14]; 27.2% in [15]; 25.8% in assay [16]; 34.3% in assay [17]; 34.1% in [20]. Further, the growth in assay [19] was 55.7%.

As to `CSc1nc(N)c(NS(=O)(=O)c2ccc(C(C)=O)cc2)c(=O)[nH]1`, the growth in [1] is 110%; in [2], 96%; in assay [3], 100%; in assay [4], 104%; in [5], 96.9%; in assay [6], 99.9%. Further, the growth in [7] is 97.3%; in assay [8], 112%; in [9], 105%; in [10], 89.3%; in [11] it was 98.4%; in [12], 103%. In addition, the growth in assay [13] is 87.6%; in [14], 107%; in assay [15], 112%; in assay [16], 102%; in [17], 97.5%; in [18], 101%. For the same molecule, in [19], the growth is 104%.

Take `CCOC(=O)c1c(NC(=O)c2ccc(Cl)cc2)sc2c(CN(C)C)c(O)ccc12`: the growth in [1] was 82%; in assay [2] it was 8.81% (active); in assay [3] it was 51.6%; in assay [4], 56.4%; in assay [5], 64.2%; in assay [6] it was 78.5%. In addition, the growth in [7] is 83.5%; in assay [8], 56.7%; in assay [9], 2.24% (active); in assay [10] it was -18.4% (active); in assay [11], -1.49% (active); in assay [12] it was 23%. The growth in assay [13] was 79.2%; in assay [14] it was 79.5%; in assay [15] it was 54.4%; in assay [16] it was 72.9%; in [17], 87.4%; in assay [20], 103%. Besides, the growth in [19] is 73.8%.

As for `COc1ccc(OC)c(-c2nc(SCC(=O)c3ccc(C#N)cc3)[nH]c(=O)c2C#N)c1`, the growth is 99.6% in [1]; 111% in assay [2]; 97.8% in [3]; 101% in [4]; 105% in assay [5]; 93.3% in assay [6]. Further, the growth was 99.5% in assay [7]; 93.8% in [8]; 99.9% in assay [9]; 91.7% in assay [10]; 96.9% in assay [11]; 108% in assay [12]. Besides, the growth is 93.7% in assay [13]; 97.6% in assay [14]; 103% in assay [15]; 94.5% in [16]; 106% in assay [17]; 94.7% in assay [20]. Besides, in assay [19], the growth is 102%.

As to `CC(C)c1ccc(-n2c(=S)[nH]c3sc4cc(O)ccc4c3c2=O)cc1`, the growth in assay [1] is 104%; in [2], 107%; in [3] it was 87.1%; in [4], 95.4%; in assay [5] it was 91.2%; in assay [6] it was 99.4%. Moreover, the growth in assay [7] was 103%; in assay [8] it was 93.6%; in assay [9], 111%; in assay [10], 94.6%; in [11], 97.7%; in assay [12] it was 113%. The growth in assay [13] is 85.9%; in assay [14], 90.4%; in assay [15], 103%; in assay [16], 100%; in assay [17], 98.6%; in assay [20] it was 93.6%. In addition, the growth in assay [19] was 103%.
